For 40 sequences, PBM binding z-score results are on record in the supplement of paper PMC6555819.

For this experiment, the system named is VDR:RXRa (NR concentration 270 nM, RXRa partner concentration 90 nM). The experiment in a line: PBM binding z-score (relative to random genomic background probes); higher = stronger binding; sequences stand for … in GC…GCGATTGACAGCGTAGAATGAAGG
As for the experimental part: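 Protein-binding microarray (Agilent 4x180K custom design, double-stranded 60-nt probes: 5' GC cap, 34-nt variable region, 24-nt constant primer region; full probe sequence given). Purified or IVT nuclear receptor:RXRα heterodimers (3:1 NR:RXRα, mostly 270:90 nM) or homodimers were incubated for 1 h in PBS with 2% milk and no ligand, then detected with Alexa488 antibodies. Fluorescence from o1-orientation probes (~5 replicates averaged) was converted to z-scores against 500 random hg19 background probes. Variable regions are seed direct-repeat (DR0–DR5) sites, all their single-nucleotide variants and half-site ablations.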
Regarding ACTAGTTGGTCAACTGAGGTCACACACAATTCGG, the PBM binding z-score was 5.33.

GCTGCTAGGTCAATTGATGGTCAGCTAAAGCTCG came in with a PBM binding z-score of 0.815.

In the case of CCTACTTGGCCATCAGGTCATTGATATCAACGTT, the PBM binding z-score came out at 2.12.

In turn, TTAACAAGGTGAGCTGAGGTCGTTGATCCAACTC came in with a PBM binding z-score of 4.08.

For the sequence CCAACTAGGTCACGAAAGGTCAAAGTCGAATGAC, the PBM binding z-score is 6.81.

The sequence GCTAGTTGGTCAGTAAAAGGTCACACAACGGTCG returned a PBM binding z-score of 4.19.

Take ATCTCTAGGTAAAGTTAGTTCAGTGAATGCAAAT: the PBM binding z-score turned out to be 1.42.

ATCTCTAGGTAAAGTTCAGTTAAAGATCGATAGA returned a PBM binding z-score of 1.82.

As for TTACCAAGGTGAGCTGTGGTCGTTGATCCAACTC, the PBM binding z-score is -0.311.

For the sequence CTACCAAGGTAAACAAGGTCGTTGATTACTATTC, the PBM binding z-score turned out to be 4.73.

With CCGAGTAGGTTATGGGGCACTCAGGCAACGGTGA, the PBM binding z-score is -0.0808.

As to TAGCCTAGGTCATGCGGGCCAGTTTAGTGTCGGC, the PBM binding z-score stood at 2.97.

Sequence CGAACTAGGTCATCCTGGACAGTGAATACATTGA yielded a PBM binding z-score of 2.56.

As for ATCTGTAGGTAAAGATAGTTCAGTGAATGCAAAT, the PBM binding z-score came out at 0.945.

Sequence ACTAGTTCGTCAGCTGAGGTCACACACAATTCGG displayed a PBM binding z-score of 4.7.

As for ATATGTAGGTTAGCGGGTCATTCAGTTTGCGCAT, the PBM binding z-score was determined as 4.74.

CTCGAAAGGTCGTGCTCAGGTGAGTGTACCAAAC displayed a PBM binding z-score of 3.44.

In turn, AGAATGAGGTTATTAAGATCAGGCAATTGCGGTC showed a PBM binding z-score of 2.48.

The sequence TTACCAAGGTGAAGGTTGTTGATCCCTCTGTAGA gave a PBM binding z-score of 0.381.

Consider ACAGACAGGTGATGAAGGTAACTCAGGCTATCAT, for which the PBM binding z-score came to 0.0426.

On to CGAACTAGGTCATCCAGGAAAGTGAATACATTGA, for which the PBM binding z-score came to 2.24.

Regarding CCGACTGGGGCAGGAAGGTTACCATACCATCCGG, the PBM binding z-score worked out at 0.235.

Turning to GGAACGAGGGCAAAGTTGATAGTATCTGTCGACG, the PBM binding z-score came out at 1.21.

In turn, CTCGAAAGGTCGTGCTCTGGTGAGTATACCAAAC displayed a PBM binding z-score of 3.19.

As to GCGACTGGGGCAAAGCAGGTTAGCATAAGGTTGG, the PBM binding z-score was -0.429.

With TCTTGTAGATCAAGCAGGATAAGAAAGCCTGAGT, the PBM binding z-score stood at 0.405.

TCTATTAGTTGAAGGGCAAACGACGAGTCCGTTT returned a PBM binding z-score of 1.45.

In turn, GCTGCTACGTCAGGTTGGTCAGCTAACGGGTACG registered a PBM binding z-score of -0.773.

With TCTTGTAGATCAACAGAAGGTTAAGAAAGATCGA, the PBM binding z-score came to 0.765.

The sequence CCTCGGTGGACAGAAGGTCAGAGCTGTCCGCTTT showed a PBM binding z-score of 0.609.

Take CCTATTAGTTGACCATAAGGGCAACCTAAGCTCG: the PBM binding z-score was determined as 0.839.

As to ACAATGAGGTTATACGTAGATCAGGGAAGAAAGT, the PBM binding z-score came to 1.5.

Sequence CTACCAAGGTGAACAAGGTCGTTGATTACTATTC registered a PBM binding z-score of 5.95.

In turn, ATCTCTAGGTAACCAAGTTCAGTGACTGCCGAAC showed a PBM binding z-score of 4.15.

Turning to CCTGTTAGGTCATGGTCAGCTAATCTACAGTATG, the PBM binding z-score is 2.02.

For ATCTCTAGGTAAAAGTTCAGCGAATCCCGAGGAT, the PBM binding z-score turned out to be 1.69.

With ACAGACGGGTGAGTGAAGGTAACTCAGCTGGACG, the PBM binding z-score was -0.422.

TCTAGCAGGCCAGAGGGTCACTCTAGAGGTACGG returned a PBM binding z-score of 0.978.

AGAATGAGGTTAAGATCGGGGAAACAGAATACAT came in with a PBM binding z-score of 1.18.

For the sequence AGTCAAAGTTCAGGACGAGGTAAGGTAAAGCACG, the PBM binding z-score was 2.4.
